# The supplement of paper PMC4709259
# Structures can show the parent of a compound that is named as a salt. ± gives the standard deviation.
# System: Jurkat
# Experiment: cell count relative to DMSO control (fraction of control); higher = more cells (less growth inhibition)
# Conditions: 48 h
row,Structure (SMILES),cell count
1,CC(C[N+](C)(C)C)OC(N)=O (stereo not given) [Bethanechol Chloride] (concentration: 25 µM),0.393 ± 0.12
2,C[N+](C)(C)CCOC(N)=O [Carbachol (Carbamylcholine ) Chloride] (concentration: 25 µM),1.13 ± 0.12
3,C[C@]12C=CC(=O)C=C1CC[C@@H]1[C@@H]2[C@@H](O)C[C@@]2(C)[C@H]1CC[C@]2(O)C(=O)CO [Prednisolone] (concentration: 25 µM),0.836 ± 0.14
4,CC(C)[C@H](N)C(=O)OCC(CO)OCn1cnc2c(=O)[nH]c(N)nc21 (stereo not given in full) [Valganciclovir·HCl] (concentration: 25 µM),0.892 ± 0.099
5,CC1=C(CC(=O)O)c2cc(F)ccc2/C1=C\c1ccc([S+](C)[O-])cc1 (stereo not given) [Sulindac] (concentration: 25 µM),0.782 ± 0.083
6,CC(=O)[C@]1(O)Cc2c(O)c3c(c(O)c2[C@@H](O[C@H]2C[C@H](N)[C@H](O)[C@H](C)O2)C1)C(=O)c1ccccc1C3=O [Idarubicin·HCl] (concentration: 25 nM),0.622 ± 0.11
7,CN(C/C=C/c1ccccc1)Cc1cccc2ccccc12 [Naftifine·HCl] (concentration: 25 µM),0.848 ± 0.089
8,NC(N)=Nc1nc(CSCC/C(N)=N/S(N)(=O)=O)cs1 [Famotidine] (concentration: 25 µM),1.19 ± 0.12
9,C[n+]1ccccc1/C=N/O [Pralidoxime Chloride] (concentration: 25 µM),0.959 ± 0.1
10,CCOC(=O)[C@H](CCc1ccccc1)N[C@@H](C)C(=O)N1Cc2cc(OC)c(OC)cc2C[C@H]1C(=O)O [Moexipril·HCl] (concentration: 25 µM),0.587 ± 0.074
11,C[C@H](CCC(=O)O)[C@H]1CC[C@H]2[C@@H]3[C@@H](O)C[C@@H]4C[C@H](O)CC[C@]4(C)[C@H]3CC[C@]12C [Ursodiol] (concentration: 25 µM),0.718 ± 0.096
12,CC#C[C@]1(O)CC[C@H]2[C@@H]3CCC4=CC(=O)CCC4=C3[C@@H](c3ccc(N(C)C)cc3)C[C@@]21C [Mifepristone] (concentration: 25 µM),0.424 ± 0.054
13,COC(=O)[C@H]1[C@H]2C[C@@H]3c4[nH]c5cc(OC)ccc5c4CCN3C[C@H]2C[C@@H](OC(=O)c2cc(OC)c(OC)c(OC)c2)[C@@H]1OC [Reserpine] (concentration: 25 µM),0.616 ± 0.098
14,C=CC[C@@H]1/C=C(\C)C[C@H](C)C[C@H](OC)[C@H]2O[C@@](O)(C(=O)C(=O)N3CCCC[C@H]3C(=O)O[C@H](/C(C)=C/[C@@H]3CC[C@@H](O)[C@H](OC)C3)[C@H](C)[C@@H](O)CC1=O)[C@H](C)C[C@@H]2OC [Tacrolimus (Fk506)] (concentration: 25 µM),0.408 ± 0.045
15,CCCCc1ncc(/C=C(\Cc2cccs2)C(=O)O)n1Cc1ccc(C(=O)O)cc1 [Eprosartan Mesylate] (concentration: 25 µM),0.864 ± 0.071
16,Nc1cccc2c1CN(C1CCC(=O)NC1=O)C2=O (stereo not given) [Lenalidomide] (concentration: 25 µM),1.03 ± 0.11
17,C[C@@H](O)[C@H]1C(=O)N2C(C(=O)O)=C(S[C@@H]3CN[C@H](CNS(N)(=O)=O)C3)[C@H](C)[C@H]12 [Doripenem] (concentration: 25 µM),0.963 ± 0.12
18,C[C@@H](CN1CC(=O)NC(=O)C1)N1CC(=O)NC(=O)C1 [Dexrazoxane] (concentration: 25 µM),0.411 ± 0.11
19,CCOC(=O)C1=C[C@@H](OC(CC)CC)[C@H](NC(C)=O)[C@@H](N)C1 [Oseltamivir Phosphate] (concentration: 25 µM),0.939 ± 0.075
20,Nc1ccc(S(N)(=O)=O)cc1 [Sulfanilamide] (concentration: 25 µM),0.546 ± 0.18

row,Structure (SMILES),cell count
1,CC(C)(C)NC[C@H](O)COc1cccc2c1CCCC2=O [Levobunolol·HCl] (concentration: 25 µM),1.11 ± 0.03
2,Nc1nc(N)c2nc(-c3ccccc3)c(N)nc2n1 [Triamterene] (concentration: 25 µM),0.398 ± 0.082
3,Cc1cccc(C)c1NC(=O)C1CCCCN1C (stereo not given) [Mepivacaine·HCl] (concentration: 25 µM),1.31 ± 0.14
4,COc1ccc([C@@H]2Sc3ccccc3N(CCN(C)C)C(=O)[C@@H]2OC(C)=O)cc1 [Diltiazem·HCl] (concentration: 25 µM),0.359 ± 0.13
5,Nc1nc(O)c2ncn(CCC(CO)CO)c2n1 [Penciclovir] (concentration: 25 µM),0.993 ± 0.053
6,CCOC(=O)C1=C(COCCN)NC(C)=C(C(=O)OC)C1c1ccccc1Cl (stereo not given) [Amlodipine] (concentration: 25 µM),0.268 ± 0.055
7,Clc1ccccc1C(c1ccccc1)(c1ccccc1)n1ccnc1 [Clotrimazole] (concentration: 25 µM),0.591 ± 0.05
8,CCC1=C(C)CN(C(=O)NCCc2ccc(S(=O)(=O)NC(=O)N[C@H]3CC[C@H](C)CC3)cc2)C1=O [Glimepiride] (concentration: 25 µM),0.859 ± 0.076
9,Cc1cc(C2CCCCC2)n(O)c(=O)c1 [Ciclopirox] (concentration: 2.5 µM),0.395 ± 0.07
10,CN/C(=N\CCSCc1nc[nH]c1C)NC#N [Cimetidine] (concentration: 25 µM),0.733 ± 0.17
11,CCCCCOC(=O)Nc1nc(=O)n([C@@H]2O[C@H](C)[C@@H](O)[C@H]2O)cc1F [Capecitabine] (concentration: 25 µM),1.01 ± 0.091
12,CCCN(CCC)CCc1cccc2c1CC(=O)N2 [Ropinirole·HCl] (concentration: 25 µM),0.958 ± 0.1
13,O=C1Nc2ccc(Cl)cc2[C@@](C#CC2CC2)(C(F)(F)F)O1 [Efavirenz] (concentration: 25 µM),0.628 ± 0.019
14,CC(COc1ccccc1)N(CCCl)Cc1ccccc1 (stereo not given) [Phenoxybenzamine·HCl] (concentration: 25 µM),0.746 ± 0.08
15,COc1cc(C(=O)NCc2ccc(OCCN(C)C)cc2)cc(OC)c1OC [Trimethobenzamide·HCl] (concentration: 25 µM),1.07 ± 0.057
16,Cc1ccc(/C(=C\CN2CCCC2)c2cccc(/C=C/C(=O)O)n2)cc1 [Acrivastine] (concentration: 5 µM),0.976 ± 0.12
17,CC(C)OC(=O)CCC/C=C\C[C@@H]1[C@@H](CC[C@@H](O)CCc2ccccc2)[C@H](O)C[C@@H]1O [Latanoprost] (concentration: 25 µM),0.534 ± 0.18
18,CC(C)Cc1ccc(C(C)C(=O)O)cc1 (stereo not given) [Ibuprofen] (concentration: 25 µM),0.765 ± 0.077
19,Cc1nc(-c2ccc(OCC(C)C)c(C#N)c2)sc1C(=O)O [Febuxostat] (concentration: 25 µM),0.592 ± 0.028
20,C[C@H]1O[C@H](O[C@H]2[C@H](O)[C@@H](O)[C@@H](O[C@@H]([C@H](O)[C@@H](O)C=O)[C@H](O)CO)O[C@@H]2CO)[C@H](O)[C@@H](O)[C@@H]1N[C@H]1C=C(CO)[C@@H](O)[C@H](O)[C@H]1O [Acarbose] (concentration: 25 µM),0.877 ± 0.15
